Experimental data reported in PubChem BioAssay AID2783 (National Center for Advancing Translational Sciences (NCATS), 2010).
Results filed as inconclusive are left out. The call rests on the fitted dose curve; in most records, active means well fitted inhibition curve with a large enough effect in the polarisation, with a control signal flat (not every such curve was filed as active); inconclusive means small, poorly fitted or top-dose-only effect, or effect the other way, or a change in a side signal; inactive means no such curve, though single readings can be large or run the other way; the % refers to the polarisation.

molecular target: Menin (Homo sapiens) (UniProt O00255); assay: Confirmation of Inhibitors Targeting the Menin-MLL Interaction in MLL Related Leukemias: Competition With Fluorescein Labeled MLL-derived Peptide; details: Fluorescence polarization, fluorescein-MLL peptide displacement from menin; series mostly up to 100 µM; activity change, negative = inhibition: at the top concentration
On the % scale 0 is the no-effect control and ±100 the full control effect.

Menin (Homo sapiens), sequence (O00255 whole entry, looked up): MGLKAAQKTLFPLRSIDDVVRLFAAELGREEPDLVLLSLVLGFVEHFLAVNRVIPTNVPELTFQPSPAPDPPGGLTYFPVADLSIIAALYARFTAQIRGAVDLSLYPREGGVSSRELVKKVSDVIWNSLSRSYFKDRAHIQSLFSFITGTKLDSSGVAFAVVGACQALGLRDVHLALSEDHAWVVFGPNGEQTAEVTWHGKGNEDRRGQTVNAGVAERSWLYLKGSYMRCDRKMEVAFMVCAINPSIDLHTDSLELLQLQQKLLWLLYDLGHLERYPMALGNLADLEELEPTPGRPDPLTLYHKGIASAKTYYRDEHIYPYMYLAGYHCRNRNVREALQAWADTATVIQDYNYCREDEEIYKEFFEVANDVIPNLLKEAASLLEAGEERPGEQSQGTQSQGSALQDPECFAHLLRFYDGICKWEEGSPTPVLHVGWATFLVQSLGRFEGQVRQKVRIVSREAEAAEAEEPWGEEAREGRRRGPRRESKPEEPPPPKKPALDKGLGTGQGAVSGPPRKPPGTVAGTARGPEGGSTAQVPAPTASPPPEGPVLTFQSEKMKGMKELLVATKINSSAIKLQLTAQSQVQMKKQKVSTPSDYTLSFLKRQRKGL

Activity change, negative = inhibition, inactive:
C=C1CCC[C@]2(C)C[C@H]3OC(=O)C(CNCCN(CC)CC)[C@H]3CC12 (stereo partly drawn) -4.69%, CCC(=O)NC(=S)Nc1ccc(NC(=S)NC(=O)c2ccc(C)cc2)cc1 -10.6%, O=C(Nc1cccn(Cc2c(Cl)cccc2Cl)c1=O)c1c(Cl)cccc1Cl 15.9% [at 288 µM], CC(c1ccccc1)c1nnc(NC(=O)Nc2ccccc2F)s1 (stereo not drawn) 0.65% [at 288 µM], NS(=O)(=O)c1ccc(NC(=O)c2ccc(S(=O)(=O)N3CCc4ccccc43)cc2)cc1 43.2% [at 288 µM], CN[C@H]1[C@H](O)[C@@H](O[C@@H]2[C@H](O)[C@@H](O[C@H]3OC(CN)=CC[C@H]3N)[C@@H](N)C[C@H]2N)OC[C@@]1(C)O -4.31%, COc1ccc(C2Nc3ccc4ccccc4c3-c3c2c(=O)oc2ccccc32)cc1 (stereo not drawn) -7.64%, CCc1ccc(CNC(=O)CCS(=O)(=O)Cc2ccccc2F)cc1 -4.29%, O=C(Nc1nccs1)C(Br)C(Br)c1ccccc1 (stereo not drawn) 0.0812% [at 288 µM], Cc1cc2ncn(-c3ncnc4sc5c(c34)CCC(C)C5)c2cc1C (stereo not drawn) -18.4%, CN(CCOc1ccc(Cl)cc1)CC(O)c1ccccc1 (stereo not drawn) -7.96% [at 288 µM], Cc1ccc(C(C[N+](=O)[O-])c2c(C)[nH]n(-c3ccccc3)c2=O)cc1 (stereo not drawn) -2.87%, CN1[C@H](CC(=O)c2ccccc2)CCC[C@H]1C[C@@H](O)c1ccccc1 -0.812% [at 288 µM], COc1cccc(NC(=O)N2CCCc3ccccc32)c1 -1.89%, COc1cccc(OC)c1NC(=O)CN1CCN(C)CC1 -13.1%, COc1ccccc1NS(=O)(=O)c1cc(NC(=O)Nc2cccc(C)c2)ccc1N1CCCCC1 -1.07%, O=C(O)c1cc(S(=O)(=O)O)cc(Nc2c3ccccc3nc3ccccc23)c1O -0.894% [at 288 µM], O=C(C1CCCN(Cc2cccc(Cl)c2)C1)N1CCCCC1 (stereo not drawn) -5.74%, CCN1C(=O)c2ccccc2S(=O)(=O)c2ccc(C(=O)NCCCN(CC(C)C)CC(C)C)cc21 -17.2%, COc1ccc(CN2CCC(Cc3ccccc3)CC2)c(C)c1C -1.64%, O=C(Nc1ccc2ccccc2c1)c1cn(-c2ccccc2)nc1-c1cccs1 -8.29%, CC(c1cc2ccccc2s1)N(O)C(N)=O (stereo not drawn) 3.82% [at 288 µM], O=C1C(Cl)=C(NC(=O)c2ccccc2)C(=O)C(Cl)=C1NC(=O)c1ccccc1 5.77% [at 288 µM], Cc1cccc(Nc2nnc(SCC(=O)NC(=O)Nc3ccc4c(c3)OCCO4)s2)c1 -16%, O=C(CC(=O)c1ccccc1)Nc1cc(C(F)(F)F)ccc1Cl 2.38%, Cc1c(F)cccc1NS(=O)(=O)c1ccc2c(c1)c(C)cc(=O)n2C -15.3%, COCC(=O)Nc1cccc2ccccc12 -12.3%, COc1cc(OC)c2ccc(=O)oc2c1C(CCN1CCOCC1)c1ccc(N(C)C)cc1 (stereo not drawn) 3.48%, C=C(C)[C@@H]1CC=C(CN2CCN(Cc3ccccc3)CC2)CC1 -13.5%, CC(Sc1nnc(Nc2ccccc2)s1)C(=O)Nc1nc(-c2ccccc2)cs1 (stereo not drawn) 7.12%, CCCOc1ccc(C(=O)N2CCN(Cc3ccc4c(c3)OCO4)CC2)cc1 -10.4%, COc1ccc(C2=C(CN(C)C)C(c3ccccc3)c3ccccc3O2)cc1 (stereo not drawn) -10.7%, Cc1ccccc1-c1n[nH]c(=S)n1C -8.37%
